Measurements reported in PubChem BioAssay.

The compounds below were run on Lefty1 (assay: Lefty1 binders on small-molecule microarrays, primary screen, biochemical, small-molecule microarray, 635/667 nm fluorescence (AID 1139)). Settings: small-molecule microarray binding, fluorescence 635/667; higher = more signal.

Compound | composite z-score
CC(C)C(=C=CC[C@@H](O)c1ccc(OCCO)cc1)CCO | 0.607
CC#CCO[Si](C#CCCCCCC)(C(C)C)C(C)C | -1.93
CN(C)CCCC[C@@H]1NC(=O)[C@H]2C[C@@H](C(=O)NCc3ccc(F)cc3)[C@@H](c3ccc(O)cc3)N2C1=O | 1.64
CC(C)N1CC=CC23O[C@@H]4C=CCCOC(=O)C4[C@H]2C(=O)N(CCCCCO)[C@@H]3C1=O (stereo partly specified) | -0.376
COCCOC(=O)N1C(=O)[C@@]2(c3ccccc31)[C@H](C(=O)N1CCCCCCC1)[C@H]1C(=O)O[C@H](c3ccccc3)[C@H](c3ccccc3)N1[C@@H]2c1ccc(O)cc1 | 1.69
C#CCN([C@H](/C=C/C1CC1)[C@@H](O)Cc1ccccc1)[C@@H](Cc1ccccc1)C(=O)OC | 0.683
COC(=O)[C@@]1(Cc2ccc(F)cc2)[C@H]2c3cc(C(=O)N(C)C)n(CCn4cc([N+](=O)[O-])nc4C)c3C[C@H]2CN1C(=O)c1ccccc1 | -1.07
CCOC(=O)C[C@H]1[C@H](OC(=O)Cc2ccc3c(c2)OCO3)[C@@H](NC(=O)c2ccccc2)c2cc(OCCCO)ccc2N1C(=O)Cc1ccc(OC)cc1 | 0.305
C[N+](C)(C)CCCC[C@@H]1NC(=O)[C@H]2C[C@@H](C(=O)NCCCCCNC(=O)CS)[C@@H](c3ccc(O)cc3)N2C1=O | 0.349
CN1C(=O)[C@]2(CCS(=O)(=O)c3ccccc3)N=C(c3ccc(OCCCO)cc3)O[C@@H]2c2ccccc21 | 0.34
O=C1O[C@@H](c2ccccc2)[C@@H](c2ccccc2)N2[C@@H](c3ccc(OCCO)cc3)[C@]3(C(=O)Nc4ccc(C#CCCO)cc43)[C@@H](C(=O)Nc3nc4ccccc4s3)[C@H]12 | 0.502
